# Source: PubChem
# Only some compounds are listed: those with a hit (about 3.4% of all), similar ones and a draw of the others.
# MITF primary = human MITF inhibition, primary screen | hit rate 0.91% among 650,000 | inhibition, % at 2.6 µM | AlphaScreen MITF homodimerization, bead proximity signal; in the data active means inhibition above about 50%
# FBW7 act = human FBW7 E3 ligase activation, primary screen; AlphaScreen FBW7–phospho-cyclin E peptide binding, activator screen; Q969H0; hit rate 0.13% among 650,000; normalized activity (activation), % at 26.1 µM; in the data active means normalized activity above about 1.9%;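 further: purified mutant Fbw7 with reduced substrate affinity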
# TEAD-YAP inh = TEAD-YAP interaction inhibition; inhibition, % at 9.12 µM; HEK-TIYL cells, TEAD-Gal4/YAP UAS-luciferase luminescence; AID 1259422; hit rate 1.4% among 640,000; in the data active means inhibition above about 32%
# GPR151 ag = human GPR151 activation | Q8TDV0 | PathHunter beta-arrestin GPR151 cells, luminescence | activation, % at 11.2 µM | hit rate 1% among 650,000; in the data active means activation above about 4.9%
# Target sequence (Q8TDV0 whole entry, looked up): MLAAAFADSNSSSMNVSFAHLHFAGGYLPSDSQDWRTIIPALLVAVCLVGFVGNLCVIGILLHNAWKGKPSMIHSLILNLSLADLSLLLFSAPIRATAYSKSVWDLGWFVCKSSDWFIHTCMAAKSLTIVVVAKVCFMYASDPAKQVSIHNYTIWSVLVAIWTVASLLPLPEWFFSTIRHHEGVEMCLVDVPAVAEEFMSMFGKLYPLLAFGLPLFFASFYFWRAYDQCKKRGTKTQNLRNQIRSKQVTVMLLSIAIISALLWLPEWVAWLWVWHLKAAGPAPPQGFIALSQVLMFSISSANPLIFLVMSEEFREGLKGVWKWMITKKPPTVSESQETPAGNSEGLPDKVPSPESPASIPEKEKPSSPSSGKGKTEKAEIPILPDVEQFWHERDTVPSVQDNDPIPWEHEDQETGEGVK
# Numbers stand for hits; i = inactive; ! = repeats disagree.
SMILES,MITF primary,FBW7 act,TEAD-YAP inh,GPR151 ag
Cc1ccc(CCC(=O)Nc2ncc(Cc3ccccc3)s2)o1,i,i,56,i
COc1ccc(Cl)cc1NC1=C(Cl)C(=O)N(Cc2ccccc2)C1=O,64,i,72,i
CC(=O)Nc1ccccc1NC(=O)c1ccccc1[N+](=O)[O-],i,i,i,i
CCCNc1ccnc2c(-c3cccc(N(C)C)c3)cnn12,i,i,32,i
COCCNC(=O)[C@@H]1C[C@H](NCc2cc(C)ccc2C)CN1C1Cc2ccccc2C1,i,i,i,i
COc1ccc(OC)c(NC(=O)c2ccc(C)cc2)c1,i,i,i,i
O=C(NCCc1ccccc1)c1ccc2c(c1)NC(=O)c1ccccc1S2,i,i,53,i
c1cncc(CNc2nc(Nc3cnccn3)nc3c2ncn3-c2ccsc2)c1,i,i,59,i
Cc1nc(C)n(-c2ccc(Nc3ncc(F)c(-c4cc(F)cc(N5CCN(C)CC5)c4)n3)cc2)n1,i,i,63.6,i
CCOC(=O)C1=C(CSc2nc3c(c(-c4cccs4)c2C#N)CCCC3)OC(N)=C(C#N)C1c1ccccc1Br (stereo not given),i,i,i,i
COc1ccc(-c2cn3cc(C)ccc3n2)cc1F,i,i,68,i
COc1ccc(CN2CCN(Cc3cccc(F)c3)CC2)c(OC)c1OC,i,i,i,i
CC(C)=CCN1CCNC(=O)C1CC(=O)N(Cc1ccccc1)Cc1scnc1C (stereo not given),i,i,i,i
Cc1cc(C)nc(SCC(=O)Nc2ccnc3ccccc23)n1,i,i,41,i
Cc1n[nH]c(C)c1-c1ccc2cnc(Nc3ccc(-n4cnc(N5CCOCC5)n4)cc3)nc2c1,i,i,35,i
Cc1ccc(NC(=O)CNCc2cccs2)c(Br)c1,i,3.8,i,i
COc1cc(CN2CCN(c3ccccn3)CC2)cc(Br)c1O,i,i,i,i
O=C(Nc1ccc2[nH]ncc2c1)c1ccc(OC2CCN(Cc3ccccc3)CC2)nc1,i,i,44,i
CCOC(=O)c1c(NC(=O)CSc2nnc(CNC(=O)c3ccc(C)c([N+](=O)[O-])c3)n2-c2ccc(OCC)cc2)sc2c1CCC2,i,i,i,i
CCOc1cc(C2C3=C(CCCC3=O)NC3=C2C(=O)CCC3)ccc1OCc1ccccc1Cl,i,i,i,i
CCOC(=O)C1=C(C)N(c2ccc(OCC)cc2)C(=O)/C1=C\c1ccccc1O,i,i,i,i
CC1(C)CC(N2CCCC2)=CC(=[N+]2CCCCCC2)C1,i,i,66,i
COc1cc(C(=O)NCc2ccccc2)cc(OC)c1OC,i,i,i,i
Cc1c(C(=O)Nc2ccccc2F)sc2ncnc(N3CCN(c4ccccc4)CC3)c12,i,1.9,i,i
COc1ccc(CN2C(=O)CC(C(=O)O)SC2=Nc2ccccc2)cc1 (stereo not given),i,i,i,i
SMILES,MITF primary,FBW7 act,TEAD-YAP inh,GPR151 ag
NC(=O)c1cc(-c2ccc([N+](=O)[O-])cc2)no1,i,i,i,i
COC(=O)c1ccccc1NC(=O)C/C(C)=N/NC(=O)CC#N,i,i,i,i
O=C1c2ccccc2C(=O)c2c(NCCCN(CCO)CCO)cccc21,i,i,41,i
O=C(N/N=C/c1cccc(O)c1O)c1ccccn1,81,i,i,i
CC(=O)Nc1ccc(NC(=O)c2cnc(N3CCN(Cc4ccc5c(c4)OCO5)CC3)s2)cc1,i,i,42,i
O=C(N/N=C/c1c2ccccc2cc2ccccc12)C(=O)Nc1ccccc1F,i,i,i,i
O=C(Nc1cccc(-c2nc3ccccc3[nH]2)c1)c1cc(=O)c2ccccc2o1,i,i,41.3,i
Cc1ccc2c(Cl)c(C(=O)N3CCc4ccccc4C3)sc2c1,i,i,i,i
COc1cc(NS(=O)(=O)c2ccc(-c3cc(C)no3)cc2)cc(OC)c1,i,i,61,i
C=C1C(=O)OC23C1CCC(C)C2CCC1(C)OC13 (stereo not given),i,i,61,i
CCCc1ccc(Oc2cn[nH]c2-c2ccc(O)cc2O)cc1,i,i,65,i
COc1ccc(C(=O)CSc2nc3ccc(Cl)cc3[nH]2)cc1,i,i,i,i
CCCCN(C)C(=O)CC1(c2ccccc2Cl)CC(=O)N(CCOC)C1=O (stereo not given),i,i,i,i
COc1ccc(-c2cc(-c3c(O)ccc4ccccc34)[nH]n2)cc1,i,i,89,i
CNCc1ccc(-c2ccc(Br)cc2)o1,i,i,i,i
c1ccc2c(c1)CC(c1nc3ccc(-c4ccncc4)cc3[nH]1)CCO2 (stereo not given),i,i,41.4,i
CCN(CC)S(=O)(=O)c1ccc(C(=O)OCC(=O)c2ccc(F)cc2)cc1,i,i,i,i
COCCNc1ccc2ncc(-c3ccc(O)c(OC)c3)n2n1,i,i,54.6,i
Cc1cc2ncn(CC3CCN(C(=O)c4ccccc4Br)CC3)c2cc1C,i,i,40.2,i
COc1ccc(-n2c(-c3cccc([N+](=O)[O-])c3)n[nH]c2=S)cc1,i,i,i,i
COc1ccc(/C=C2\Oc3cc(OC(=O)c4ccncc4)ccc3C2=O)cc1,i,i,68,i
CC(=O)c1cccc(NC(=O)CSC2N=c3ccc([N+](=O)[O-])cc3=N2)c1 (stereo not given),70.6,i,i,i
COc1ccc(N2CCN(C(=O)CCl)CC2)cc1,i,i,49,i
COc1ccccc1NS(=O)(=O)c1ccc2oc(=O)ccc2c1,i,i,i,i
CS(=O)(=O)Nc1ccc(-c2nnc(SCC(=O)Nc3ccccc3F)o2)cc1,i,i,37.1,i
SMILES,MITF primary,FBW7 act,TEAD-YAP inh,GPR151 ag
CN1C(=O)c2ccc(NC(=S)NC(=O)c3ccc4c(c3)OCO4)cc2C1=O,i,i,i,i
CSc1ccc(C2CC(=O)Nc3ccc4ccccc4c32)cc1 (stereo not given),i,i,i,i
CC1CCN(Cc2cc(Cl)c3cccnc3c2O)CC1,i,i,46,i
CN(C1CCCCC1)S(=O)(=O)c1ccc(CCN2C(=O)c3cccnc3C2=O)cc1,i,i,i,i
Cc1cc(OCCOCCNCCN)cc(C)c1Cl,i,i,i,i
Cc1ncc2c(NCCc3ccccc3)nc3ccccc3n12,i,i,i,i
C=CCc1cccc2cc(C(=O)Nc3cccc(O)c3)c(=O)oc12,i,i,58,i
Cc1sc2nc(C)n3c(=O)n(CC(=O)N4CCNC(=O)C4(C)C)nc3c2c1C,i,i,i,i
C/C(Cn1nc([N+](=O)[O-])cc1C)=N/NC(=O)c1cc(O)c(O)c(O)c1,55.7,i,i,i
CS(=O)(=O)c1cnc2ncnn2c1C1CCCN(C(=O)c2ccn[nH]2)C1 (stereo not given),i,i,i,i
Cc1cc2c(cc1S(=O)(=O)NC1CCCC(C)C1C)OCC(=O)N2 (stereo not given),i,i,i,i
CCn1c(C(=O)O)c(CC(=O)Nc2cnc3ccccc3c2)c2ccccc21,i,i,i,i
COc1ccc(CCNc2nc(-c3ccc(OC)nc3)ncc2C)cc1,i,i,41,i
CCC(C)c1ccccc1OCCNCCOC (stereo not given),i,i,i,i
CCOc1ccc(NC(=O)c2ccc(F)c(S(=O)(=O)NC3CCCC(C)C3C)c2)cc1 (stereo not given),i,i,i,i
NC(=O)NC(=O)COC(=O)c1oc2ccccc2c1COc1ccccc1,i,i,i,i
CN(C)CCN(Cc1ccccc1)C1CCN(Cc2ccncc2)CC1,i,i,i,i
CC(=O)C1=C(c2ccc(C3CCCCC3)cc2)N(C(C)=O)n2cnnc2S1,i,i,74,i
